# Data: ChEMBL document CHEMBL1961873, “Compounds: GSK PKIS; Assays: Nanosyn kinase panel” (2012)
# Legend:
# [1] = target: Platelet-derived growth factor receptor beta (Homo sapiens) (UniProt P09619); settings: at 1 µM;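 note: each value is a mean percent inhibition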
# [2] = target: Tyrosine-protein kinase FRK (Homo sapiens) (UniProt P42685); settings: at 0.1 µM
# [3] = target: Tyrosine-protein kinase FRK (Homo sapiens) (UniProt P42685); settings: at 1 µM
# [4] = target: Protein-tyrosine kinase 2-beta (Homo sapiens) (UniProt Q14289); settings: at 0.1 µM
# Chain of Protein-tyrosine kinase 2-beta (Homo sapiens) (Q14289 whole entry, looked up): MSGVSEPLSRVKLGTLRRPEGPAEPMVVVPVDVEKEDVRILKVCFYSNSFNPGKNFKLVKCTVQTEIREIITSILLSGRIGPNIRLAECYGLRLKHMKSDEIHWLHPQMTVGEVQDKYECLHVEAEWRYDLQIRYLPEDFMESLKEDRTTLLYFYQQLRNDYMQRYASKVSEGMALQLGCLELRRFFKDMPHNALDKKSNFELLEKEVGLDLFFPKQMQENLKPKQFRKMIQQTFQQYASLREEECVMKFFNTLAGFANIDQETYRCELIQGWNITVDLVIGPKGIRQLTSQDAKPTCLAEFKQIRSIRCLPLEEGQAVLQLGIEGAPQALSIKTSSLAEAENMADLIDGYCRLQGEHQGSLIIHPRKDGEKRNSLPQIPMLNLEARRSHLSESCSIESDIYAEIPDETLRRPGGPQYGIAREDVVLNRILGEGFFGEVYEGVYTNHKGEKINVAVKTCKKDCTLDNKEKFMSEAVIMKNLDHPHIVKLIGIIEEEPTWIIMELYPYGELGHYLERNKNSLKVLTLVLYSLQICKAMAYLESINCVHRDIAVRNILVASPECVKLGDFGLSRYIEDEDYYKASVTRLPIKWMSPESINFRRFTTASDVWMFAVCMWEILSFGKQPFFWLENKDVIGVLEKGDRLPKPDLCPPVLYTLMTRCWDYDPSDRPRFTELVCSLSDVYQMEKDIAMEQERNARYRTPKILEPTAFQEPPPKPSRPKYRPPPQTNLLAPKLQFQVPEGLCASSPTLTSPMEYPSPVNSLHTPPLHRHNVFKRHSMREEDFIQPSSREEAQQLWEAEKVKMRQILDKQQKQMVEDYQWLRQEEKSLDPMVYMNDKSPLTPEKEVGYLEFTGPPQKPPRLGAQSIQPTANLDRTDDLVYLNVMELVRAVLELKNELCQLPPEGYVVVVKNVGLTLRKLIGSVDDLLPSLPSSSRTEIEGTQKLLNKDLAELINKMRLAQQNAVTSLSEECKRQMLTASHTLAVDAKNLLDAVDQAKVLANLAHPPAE
# [5] = target: Protein-tyrosine kinase 2-beta (Homo sapiens) (UniProt Q14289); settings: at 1 µM
# [6] = target: Proto-oncogene tyrosine-protein kinase receptor Ret (Homo sapiens) (UniProt P07949); settings: at 0.1 µM
# Chain of Proto-oncogene tyrosine-protein kinase receptor Ret (Homo sapiens) (P07949 whole entry): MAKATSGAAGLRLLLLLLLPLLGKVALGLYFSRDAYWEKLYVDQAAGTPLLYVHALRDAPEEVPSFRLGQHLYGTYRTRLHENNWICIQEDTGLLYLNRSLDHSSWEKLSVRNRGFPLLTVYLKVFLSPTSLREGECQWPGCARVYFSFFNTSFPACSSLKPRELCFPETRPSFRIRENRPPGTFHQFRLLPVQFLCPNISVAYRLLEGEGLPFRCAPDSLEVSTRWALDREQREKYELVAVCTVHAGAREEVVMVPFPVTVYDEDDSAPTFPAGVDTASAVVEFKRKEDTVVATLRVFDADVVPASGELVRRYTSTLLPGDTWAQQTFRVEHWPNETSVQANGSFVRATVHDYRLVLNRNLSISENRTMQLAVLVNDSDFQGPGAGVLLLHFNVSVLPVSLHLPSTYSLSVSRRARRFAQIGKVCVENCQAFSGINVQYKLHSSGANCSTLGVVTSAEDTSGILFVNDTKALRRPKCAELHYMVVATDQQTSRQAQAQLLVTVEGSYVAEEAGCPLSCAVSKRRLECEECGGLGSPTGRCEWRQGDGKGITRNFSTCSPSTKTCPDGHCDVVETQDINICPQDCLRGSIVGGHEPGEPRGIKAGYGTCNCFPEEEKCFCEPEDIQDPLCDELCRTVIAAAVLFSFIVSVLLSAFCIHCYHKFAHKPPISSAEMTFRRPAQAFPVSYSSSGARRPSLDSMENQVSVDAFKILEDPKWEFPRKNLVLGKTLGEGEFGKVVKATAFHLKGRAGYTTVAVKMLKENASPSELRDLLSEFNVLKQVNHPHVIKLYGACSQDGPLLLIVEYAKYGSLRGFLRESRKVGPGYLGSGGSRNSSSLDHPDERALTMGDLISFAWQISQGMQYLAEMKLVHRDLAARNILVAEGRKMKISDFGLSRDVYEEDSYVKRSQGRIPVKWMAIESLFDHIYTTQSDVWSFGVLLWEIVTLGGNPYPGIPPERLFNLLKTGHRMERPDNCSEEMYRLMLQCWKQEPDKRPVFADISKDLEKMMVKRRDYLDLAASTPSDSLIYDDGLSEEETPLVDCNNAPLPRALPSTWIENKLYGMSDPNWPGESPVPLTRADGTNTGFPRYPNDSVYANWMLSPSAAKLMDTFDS
# [7] = target: Proto-oncogene tyrosine-protein kinase receptor Ret (Homo sapiens) (UniProt P07949); settings: at 1 µM
# [8] = tested on: Proto-oncogene tyrosine-protein kinase receptor Ret (Homo sapiens), P07949 [V804L]; settings: at 0.1 µM
# Chain of Proto-oncogene tyrosine-protein kinase receptor Ret (Homo sapiens), P07949 [V804L] (P07949 whole entry V804L): as the sequence (P07949 whole entry) above, with V804L counted along it
# [9] = tested on: Proto-oncogene tyrosine-protein kinase receptor Ret (Homo sapiens), P07949 [V804L]; settings: at 1 µM
# [10] = tested on: Proto-oncogene tyrosine-protein kinase receptor Ret (Homo sapiens), P07949 [Y791F]; settings: at 0.1 µM
# Chain of Proto-oncogene tyrosine-protein kinase receptor Ret (Homo sapiens), P07949 [Y791F] (P07949 whole entry Y791F): as the sequence (P07949 whole entry) above, with Y791F counted along it
# [11] = tested on: Proto-oncogene tyrosine-protein kinase receptor Ret (Homo sapiens), P07949 [Y791F]; settings: at 1 µM
# [12] = target: Macrophage-stimulating protein receptor (Homo sapiens) (UniProt Q04912); settings: at 0.1 µM
# [13] = target: Macrophage-stimulating protein receptor (Homo sapiens) (UniProt Q04912); settings: at 1 µM
# [14] = target: Proto-oncogene tyrosine-protein kinase ROS (Homo sapiens) (UniProt P08922); settings: at 0.1 µM
# [15] = target: Proto-oncogene tyrosine-protein kinase ROS (Homo sapiens) (UniProt P08922); settings: at 1 µM
# [16] = target: Proto-oncogene tyrosine-protein kinase Src (Homo sapiens) (UniProt P12931); settings: at 0.1 µM
# Chain of Proto-oncogene tyrosine-protein kinase Src (Homo sapiens) (P12931 2-536 limits assumed): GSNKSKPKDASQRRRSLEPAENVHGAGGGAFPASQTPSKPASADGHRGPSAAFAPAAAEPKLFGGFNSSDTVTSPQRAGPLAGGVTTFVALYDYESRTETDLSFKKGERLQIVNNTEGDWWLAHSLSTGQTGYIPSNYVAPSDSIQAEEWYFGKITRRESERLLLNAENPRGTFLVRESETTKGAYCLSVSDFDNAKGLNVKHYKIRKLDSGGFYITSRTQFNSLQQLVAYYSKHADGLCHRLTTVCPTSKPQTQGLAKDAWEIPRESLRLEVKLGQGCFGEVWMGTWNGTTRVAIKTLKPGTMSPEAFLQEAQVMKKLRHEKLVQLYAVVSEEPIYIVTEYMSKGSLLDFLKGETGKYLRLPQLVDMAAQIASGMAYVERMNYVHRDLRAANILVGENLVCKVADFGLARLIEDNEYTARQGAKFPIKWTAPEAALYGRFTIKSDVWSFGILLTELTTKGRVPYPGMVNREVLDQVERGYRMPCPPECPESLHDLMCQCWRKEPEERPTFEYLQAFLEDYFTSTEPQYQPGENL
# [17] = target: Proto-oncogene tyrosine-protein kinase Src (Homo sapiens) (UniProt P12931); settings: at 1 µM
# [18] = target: Tyrosine-protein kinase Srms (Homo sapiens) (UniProt Q9H3Y6); settings: at 0.1 µM
# Chain of Tyrosine-protein kinase Srms (Homo sapiens) (Q9H3Y6 whole entry): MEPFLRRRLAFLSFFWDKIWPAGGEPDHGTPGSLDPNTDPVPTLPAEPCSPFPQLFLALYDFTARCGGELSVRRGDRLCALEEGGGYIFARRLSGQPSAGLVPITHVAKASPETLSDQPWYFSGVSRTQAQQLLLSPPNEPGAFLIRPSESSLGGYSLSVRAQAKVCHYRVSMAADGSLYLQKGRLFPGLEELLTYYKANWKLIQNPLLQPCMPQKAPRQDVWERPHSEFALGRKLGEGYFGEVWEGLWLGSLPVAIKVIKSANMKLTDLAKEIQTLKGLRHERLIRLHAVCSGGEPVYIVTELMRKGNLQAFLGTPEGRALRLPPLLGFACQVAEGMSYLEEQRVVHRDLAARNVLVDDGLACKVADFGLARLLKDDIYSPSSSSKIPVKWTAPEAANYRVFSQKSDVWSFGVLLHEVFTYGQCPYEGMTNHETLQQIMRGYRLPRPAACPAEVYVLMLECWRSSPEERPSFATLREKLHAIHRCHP
# [19] = target: Tyrosine-protein kinase Srms (Homo sapiens) (UniProt Q9H3Y6); settings: at 1 µM
# [20] = target: Tyrosine-protein kinase SYK (Homo sapiens) (UniProt P43405); settings: at 0.1 µM;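 note: reported percentages are mean inhibition values for SYK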
# Chain of Platelet-derived growth factor receptor beta (Homo sapiens) (P09619 whole entry): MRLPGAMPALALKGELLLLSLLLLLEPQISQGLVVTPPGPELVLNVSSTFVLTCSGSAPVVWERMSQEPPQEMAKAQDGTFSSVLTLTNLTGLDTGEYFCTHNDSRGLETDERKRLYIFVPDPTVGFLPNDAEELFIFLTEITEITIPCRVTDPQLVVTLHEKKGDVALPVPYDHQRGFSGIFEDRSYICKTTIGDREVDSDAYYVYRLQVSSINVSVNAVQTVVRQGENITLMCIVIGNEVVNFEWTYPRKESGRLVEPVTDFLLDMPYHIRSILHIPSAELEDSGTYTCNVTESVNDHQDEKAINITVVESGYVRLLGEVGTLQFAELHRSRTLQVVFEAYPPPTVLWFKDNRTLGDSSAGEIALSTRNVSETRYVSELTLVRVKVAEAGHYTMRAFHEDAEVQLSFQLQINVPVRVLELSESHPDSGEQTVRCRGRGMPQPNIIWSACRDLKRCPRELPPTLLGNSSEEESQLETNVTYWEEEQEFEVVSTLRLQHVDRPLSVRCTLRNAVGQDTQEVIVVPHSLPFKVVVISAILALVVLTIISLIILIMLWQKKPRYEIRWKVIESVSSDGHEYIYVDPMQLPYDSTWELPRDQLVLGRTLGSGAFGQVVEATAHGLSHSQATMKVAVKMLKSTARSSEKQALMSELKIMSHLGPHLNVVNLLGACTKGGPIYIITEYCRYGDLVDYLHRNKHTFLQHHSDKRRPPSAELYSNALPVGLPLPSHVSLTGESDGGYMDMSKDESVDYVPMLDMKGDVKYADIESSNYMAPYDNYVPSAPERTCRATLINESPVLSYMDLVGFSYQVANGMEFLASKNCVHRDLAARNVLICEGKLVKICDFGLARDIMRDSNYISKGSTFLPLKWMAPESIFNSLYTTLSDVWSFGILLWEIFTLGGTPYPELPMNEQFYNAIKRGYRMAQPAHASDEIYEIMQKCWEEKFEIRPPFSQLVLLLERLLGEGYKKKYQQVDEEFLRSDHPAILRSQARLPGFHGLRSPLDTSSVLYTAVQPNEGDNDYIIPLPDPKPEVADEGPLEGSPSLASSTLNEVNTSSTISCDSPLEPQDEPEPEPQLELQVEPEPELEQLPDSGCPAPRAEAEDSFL
# Chain of Tyrosine-protein kinase FRK (Homo sapiens) (P42685 whole entry): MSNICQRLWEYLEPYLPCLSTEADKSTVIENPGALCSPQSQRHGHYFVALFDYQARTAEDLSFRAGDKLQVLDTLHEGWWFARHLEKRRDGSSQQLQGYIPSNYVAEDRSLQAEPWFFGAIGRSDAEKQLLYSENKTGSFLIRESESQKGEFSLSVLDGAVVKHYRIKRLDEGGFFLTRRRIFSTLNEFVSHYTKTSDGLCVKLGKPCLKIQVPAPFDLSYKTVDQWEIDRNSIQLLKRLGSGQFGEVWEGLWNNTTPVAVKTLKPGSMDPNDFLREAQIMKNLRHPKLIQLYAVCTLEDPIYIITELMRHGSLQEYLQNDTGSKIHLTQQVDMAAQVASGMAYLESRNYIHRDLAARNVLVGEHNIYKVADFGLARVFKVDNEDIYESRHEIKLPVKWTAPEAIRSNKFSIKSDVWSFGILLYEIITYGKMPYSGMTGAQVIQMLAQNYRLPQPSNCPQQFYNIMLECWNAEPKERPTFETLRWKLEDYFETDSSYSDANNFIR
smiles,measurement,setting,value
CCn1c(-c2nonc2N)nc2c(C#CC(C)(C)O)ncc(OCC3CCNCC3)c21,inhibition,[1],44.6%
same,inhibition,[2],1.13%
same,inhibition,[3],1.21%
same,inhibition,[4],9.34%
same,inhibition,[5],29.7%
same,inhibition,[6],6.89%
same,inhibition,[7],26.3%
same,inhibition,[8],6.2%
same,inhibition,[9],28.5%
same,inhibition,[10],5.3%
same,inhibition,[11],33.5%
same,inhibition,[12],0.01%
same,inhibition,[13],7.68%
same,inhibition,[14],3.89%
same,inhibition,[15],5.45%
same,inhibition,[16],-0.03%
same,inhibition,[17],8.65%
same,inhibition,[18],0.75%
same,inhibition,[19],1.57%
same,inhibition,[20],0.62%
NS(=O)(=O)c1ccc(-c2ccc3c(NC(=O)C4CC4)n[nH]c3c2)cc1,inhibition,[1],5.87%
same,inhibition,[2],1.62%
same,inhibition,[3],1.3%
same,inhibition,[4],6.65%
same,inhibition,[5],5.61%
same,inhibition,[6],3%
same,inhibition,[7],8.48%
same,inhibition,[8],2.82%
same,inhibition,[9],4.4%
same,inhibition,[10],3.34%
same,inhibition,[11],5.85%
same,inhibition,[12],5.07%
same,inhibition,[13],8.99%
same,inhibition,[14],1.18%
same,inhibition,[15],2.15%
same,inhibition,[16],1.32%
same,inhibition,[17],4.59%
same,inhibition,[18],-2.44%
same,inhibition,[19],-0.4%
same,inhibition,[20],-0.58%
Nc1nonc1-c1nc2cnccc2n1C1CCCCC1,inhibition,[1],26.4%
same,inhibition,[2],0.25%
same,inhibition,[3],0.75%
same,inhibition,[4],-7.07%
same,inhibition,[5],-8.39%
same,inhibition,[6],3.59%
same,inhibition,[7],9.55%
same,inhibition,[8],5.85%
same,inhibition,[9],19.5%
same,inhibition,[10],2.08%
same,inhibition,[11],13.2%
same,inhibition,[12],13.1%
same,inhibition,[13],-1.49%
same,inhibition,[14],5.33%
same,inhibition,[15],35.9%
same,inhibition,[16],1.24%
same,inhibition,[17],-1.17%
same,inhibition,[18],1.53%
same,inhibition,[19],2.59%
same,inhibition,[20],3.45%
COc1cccc(COc2cc(-n3cnc4ccccc43)sc2C(N)=O)c1,inhibition,[1],8.32%
same,inhibition,[2],0%
same,inhibition,[3],0.01%
same,inhibition,[4],-3.42%
same,inhibition,[5],-2.02%
same,inhibition,[6],0.11%
same,inhibition,[7],7.33%
same,inhibition,[8],0.81%
same,inhibition,[9],0.07%
same,inhibition,[10],0.47%
same,inhibition,[11],11.6%
same,inhibition,[12],-1.15%
same,inhibition,[13],1.23%
same,inhibition,[14],1.62%
same,inhibition,[15],3.74%
same,inhibition,[16],-0.77%
same,inhibition,[17],-2.52%
same,inhibition,[18],-2.46%
same,inhibition,[19],-1.46%
same,inhibition,[20],-0.33%
NC(=O)c1sc(-n2cnc3cc(C(F)(F)F)ccc32)cc1OCc1ccccc1Br,inhibition,[1],5.82%
same,inhibition,[2],0.62%
same,inhibition,[3],-0.62%
same,inhibition,[4],3.52%
same,inhibition,[5],-2.94%
same,inhibition,[6],5.91%
same,inhibition,[7],2.23%
same,inhibition,[8],1.83%
same,inhibition,[9],11.6%
same,inhibition,[10],2.29%
same,inhibition,[11],7.07%
same,inhibition,[12],0.35%
same,inhibition,[13],-1.59%
same,inhibition,[14],4.23%
same,inhibition,[15],5.52%
same,inhibition,[16],3.37%
same,inhibition,[17],2.02%
same,inhibition,[18],0.27%
same,inhibition,[19],0.76%
same,inhibition,[20],0.79%
CCn1c(-c2nonc2N)nc2c(C#CC(C)(C)O)nc(O[C@@H](CN)c3ccccc3)cc21,inhibition,[1],79.5%
same,inhibition,[2],-0.39%
same,inhibition,[3],0.63%
same,inhibition,[4],27%
same,inhibition,[5],80.1%
same,inhibition,[6],41.7%
same,inhibition,[7],90%
same,inhibition,[8],9.12%
same,inhibition,[9],47.7%
same,inhibition,[10],41.8%
same,inhibition,[11],80.3%
same,inhibition,[12],1.9%
same,inhibition,[13],3.42%
same,inhibition,[14],2.61%
same,inhibition,[15],11.1%
same,inhibition,[16],2.84%
same,inhibition,[17],20.9%
same,inhibition,[18],4.6%
same,inhibition,[19],0.15%
same,inhibition,[20],1.9%
Cc1cc(-c2ccco2)cc(C)c1/C=C/c1cncc(-c2nn[nH]n2)c1,inhibition,[1],2.67%
same,inhibition,[2],-0.44%
same,inhibition,[3],-0.05%
same,inhibition,[4],1.24%
same,inhibition,[5],0%
same,inhibition,[6],1.88%
same,inhibition,[7],3.21%
same,inhibition,[8],8.81%
same,inhibition,[9],1.72%
same,inhibition,[10],2.21%
same,inhibition,[11],2.75%
same,inhibition,[12],1.68%
same,inhibition,[13],-0.11%
same,inhibition,[14],2.71%
same,inhibition,[15],3.62%
same,inhibition,[16],2.38%
same,inhibition,[17],2.91%
same,inhibition,[18],0.76%
same,inhibition,[19],3.61%
same,inhibition,[20],0.05%
COc1cccc(-n2ncc3c(N/N=C/c4ccncc4)ncnc32)c1,inhibition,[1],81.2%
same,inhibition,[2],2.72%
same,inhibition,[3],5.75%
same,inhibition,[4],11.5%
same,inhibition,[5],16.5%
same,inhibition,[6],9.73%
same,inhibition,[7],50.3%
same,inhibition,[8],7.23%
same,inhibition,[9],31.1%
same,inhibition,[10],18.4%
same,inhibition,[11],65.9%
same,inhibition,[12],12.4%
same,inhibition,[13],60.9%
same,inhibition,[14],10.2%
same,inhibition,[15],76%
same,inhibition,[16],49.1%
same,inhibition,[17],87.3%
same,inhibition,[18],1.22%
same,inhibition,[19],14.3%
same,inhibition,[20],-2.07%
NS(=O)(=O)c1ccc(N/C=C2\C(=O)Nc3ccc4ncsc4c32)cc1,inhibition,[1],86.8%
same,inhibition,[2],2.34%
same,inhibition,[3],3.93%
same,inhibition,[4],7.28%
same,inhibition,[5],43.6%
same,inhibition,[6],30.4%
same,inhibition,[7],71.3%
same,inhibition,[8],47.3%
same,inhibition,[9],73.9%
same,inhibition,[10],30.5%
same,inhibition,[11],69%
same,inhibition,[12],7.83%
same,inhibition,[13],39.2%
same,inhibition,[14],6.11%
same,inhibition,[15],17%
same,inhibition,[16],12.2%
same,inhibition,[17],42.9%
same,inhibition,[18],-3.95%
same,inhibition,[19],-1.72%
same,inhibition,[20],-2.47%
Fc1ccc(-c2ncn(C3CCNCC3)c2-c2ccnc(Oc3ccccc3)n2)cc1,inhibition,[1],5.68%
same,inhibition,[2],1.48%
same,inhibition,[3],1.29%
same,inhibition,[4],4.92%
same,inhibition,[5],6.66%
same,inhibition,[6],3.19%
same,inhibition,[7],7.03%
same,inhibition,[8],1.33%
same,inhibition,[9],5.85%
same,inhibition,[10],1.85%
same,inhibition,[11],4.13%
same,inhibition,[13],-0.69%
same,inhibition,[14],2.25%
same,inhibition,[15],4.83%
same,inhibition,[16],1.52%
same,inhibition,[17],2.45%
same,inhibition,[18],-0.96%
same,inhibition,[19],-0.16%
same,inhibition,[20],2.45%
CCn1c(-c2nonc2N)nc2c(C#CCN)ncc(OCCCN)c21,inhibition,[1],25.5%
same,inhibition,[2],-0.39%
same,inhibition,[3],-0.01%
same,inhibition,[4],-5.89%
same,inhibition,[5],8.44%
same,inhibition,[6],3.26%
same,inhibition,[7],4.11%
same,inhibition,[8],6.12%
same,inhibition,[9],9.27%
same,inhibition,[10],1.83%
same,inhibition,[11],15.8%
same,inhibition,[12],-2.05%
same,inhibition,[13],-3.31%
same,inhibition,[14],3.3%
same,inhibition,[15],4.46%
same,inhibition,[16],-2.04%
same,inhibition,[17],-4.29%
same,inhibition,[18],1.1%
same,inhibition,[19],1.96%
same,inhibition,[20],8.99%
COc1cc(C=NNc2ncnc3c2cnn3Cc2ccccc2)ccc1O,inhibition,[1],26.4%
same,inhibition,[2],0.54%
same,inhibition,[3],1.85%
same,inhibition,[4],-6.73%
same,inhibition,[5],-1.9%
same,inhibition,[6],7.87%
same,inhibition,[7],46.3%
same,inhibition,[8],1.82%
same,inhibition,[9],11.1%
same,inhibition,[10],7.69%
same,inhibition,[11],28.4%
same,inhibition,[12],-1.32%
same,inhibition,[13],12.5%
same,inhibition,[14],2.7%
same,inhibition,[15],16.4%
same,inhibition,[16],31.2%
same,inhibition,[17],76.5%
same,inhibition,[18],-0.22%
same,inhibition,[19],4.66%
same,inhibition,[20],4.57%
CCn1c(-c2nonc2N)nc2c(C#CC(C)(C)O)ncc(OC[C@@H]3CCCN3)c21,inhibition,[1],47.2%
same,inhibition,[2],-0.88%
same,inhibition,[3],0.68%
same,inhibition,[4],1.89%
same,inhibition,[5],23%
same,inhibition,[6],3.87%
same,inhibition,[7],25.2%
same,inhibition,[8],0.45%
same,inhibition,[9],2.53%
same,inhibition,[10],3%
same,inhibition,[11],28.5%
same,inhibition,[12],1.97%
same,inhibition,[13],-2.78%
same,inhibition,[14],-0.22%
same,inhibition,[15],0.45%
same,inhibition,[16],-0.2%
same,inhibition,[17],-2.58%
same,inhibition,[18],1.63%
same,inhibition,[19],0.87%
same,inhibition,[20],-0.6%
COc1cc2c(cc1Nc1nc(Nc3ccsc3C(N)=O)c3cc[nH]c3n1)N(C(=O)CN(C)C)CCC2,inhibition,[1],33.9%
same,inhibition,[2],1.91%
same,inhibition,[3],8.84%
same,inhibition,[4],77.8%
same,inhibition,[5],95.6%
same,inhibition,[6],11.9%
same,inhibition,[7],14.2%
same,inhibition,[8],2.29%
same,inhibition,[9],13.6%
same,inhibition,[10],1.79%
same,inhibition,[11],7.35%
same,inhibition,[12],2.97%
same,inhibition,[13],11.5%
same,inhibition,[14],82.1%
same,inhibition,[15],82.1%
same,inhibition,[16],8.11%
same,inhibition,[17],6.64%
same,inhibition,[18],5.79%
same,inhibition,[19],3.93%
same,inhibition,[20],10.9%
